From PubChem BioAssay (NCATS)
Inconclusive results are not listed. The source made the active and inactive calls. Unless noted, calls follow the shape of the dose curve; as a rule, active = well fitted curve in the direction sought with a large enough effect; inconclusive = small, poorly fitted or top-dose-only effect, or another doubt; inactive = no such curve, though single readings can be large; an effect the other way counts as inactive or inconclusive.

Experiments:
[1] = AP1 Signaling Pathway (AID 357; active = well fitted curve in either direction with a large enough effect, not every such curve was filed as active;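 also: ME-180 reporter cells stimulated with EGF at its EC50 level; % is scaled to controls: 0 for no effect and ±100 for the full control effect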)
Method in brief: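 In this screen, ME-180 cells in Opti-MEM with 0.5% dialyzed FBS received EC50 EGF and compound titrations for 5 h. AP-1 reporter beta-lactamase was detected via CCF4 ratio, giving AC50 for positive and negative modulators.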

[2] = NFAT Signaling Pathway (AID 444; active = well fitted curve in either direction with a large enough effect, not every such curve was filed as active;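 also: carbachol stimulus at about its EC50 of 1 µM final; % is scaled to controls: 0 for no effect and ±100 for the full control effect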); details: Jurkat NFAT-bla M1, carbachol, beta-lactamase ratio, 5 h; at 17.2 µM (top of the series) unless noted
Method in brief: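 Jurkat cells carrying an NFAT-driven β-lactamase reporter and co-transfected muscarinic M1 receptor were treated with compound plus carbachol (1 uM final, an EC50 level) for 5 h at 37 °C. CCF4 loading followed for 1 h at RT; 460/530 nm ratio gave %activity.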

[3] = Stat Signaling Pathway (AID 446; active = well fitted curve in either direction with a large enough effect, not every such curve was filed as active;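 also: ME-180 cervical cancer cells given 40 pM IL-6 alongside compound; SIE-controlled beta-lactamase reporter measured as 460/530 nm FRET emission ratio; % is scaled to controls: 0 for no effect and ±100 for the full control effect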)
Method in brief: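 Compound effects on IL-6-induced STAT reporter activity were measured in ME-180 cells. After overnight culture, cells were co-treated with 40 pM IL-6 for 5 hrs before beta-lactamase substrate loading at room temperature.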

[4] = molecular target: Glucocorticoid receptor (Homo sapiens) (UniProt P04150); test: GR-EFC Redistribution (AID 451; calls by dose curve; also: potency is read from the fitted curve at half-maximal effect); details: CHO-K1 GR-EFC translocation, beta-gal luminescence, 2 h
Method in brief: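 CHO-K1 cells stably expressing nuclear-localized β-gal enzyme acceptor and GR fused C-terminally to the enzyme donor fragment; ligand-driven nuclear translocation restores β-gal by complementation. Compounds titrated up to 46 uM final, 2 h at 37 °C; luminescence read.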

[5] = molecular target: 3',5'-cyclic-AMP phosphodiesterase 4B (Homo sapiens) (UniProt Q07343); test: qHTS Assay for Inhibitors of PDE-IV (AID 607; active = well fitted activation curve with a large enough effect in the main read-out, with a control signal flat, not every such curve was filed as active; also: % of control where 0% means no effect)
Method in brief: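 ACTOne HEK293 cells carry a modified cAMP-gated CNG channel and express endogenous PDE4; plated 1000 cells/well, compounds up to 22.9 uM final. Membrane-potential dye fluorescence (ex 535/em 590) was read; parental cells received 10 uM forskolin + 100 uM RO 20-1724.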

[6] = qHTS Assay for Lipid Storage Modulators (AID 1519; calls by dose curve); details: Drosophila S3 cells, BODIPY lipid droplet/cell ratio, laser cytometry, cells loaded with oleic acid
Method in brief: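 Cells seeded at 5,000 per well were treated with compounds over a concentration series and loaded with oleic acid (400 uM, as added). Lipid droplet fluorescence (488 nm excitation, 500-530 nm channel) was read by laser-scanning cytometry and normalized to 20 uM Triacsin C.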

[7] = molecular target: ATP-dependent 6-phosphofructokinase (Trypanosoma brucei brucei) (UniProt O15648); test: qHTS Assay to Find Inhibitors of T. brucei phosphofructokinase: hit validation (AID 492961);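 also: luminescence reports ADP formed as PFK phosphorylates fructose-6-phosphate with ATP; % is scaled to controls: 0 for no effect and ±100 for the full control effect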
Method in brief: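 Percent activity derived from corrected luminescence, normalized between 0x and 1x enzyme controls, then fitted to concentration-response curves. Conditions: 1.25 nM PFK, 0.1 mM ATP, 0.5 mM F6P, 45 min RT.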

[8] = molecular target: Ubiquitin carboxyl-terminal hydrolase 1 (Homo sapiens) (UniProt O94782); test: Inhibitors of USP1/UAF1: Pilot qHTS (AID 504865); also: nearly all actives have a fitted effect of over 35% in size; also: potency is read from the fitted curve at half-maximal effect
Method in brief: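 1nM USP1/UAF1 + cpd, 15 min RT; start w/ Ub-Rho 150nM final; kinetic FL 480/540 nm, 6 reads q60 s. Buffer 50mM HEPES pH 7.8, 0.5mM EDTA, 1mM TCEP, 0.01% Tween-20, 0.1 mg/ml BSA.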

[9] = molecular target: Luciferin 4-monooxygenase (Photinus pyralis) (UniProt P08659); test: Biochemical firefly luciferase enzyme assay for NPC (AID 624030);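 also: purified P. pyralis luciferase at 10 nM with luciferin and ATP substrate; 0% = DMSO and -100% = full luciferase inhibition by PTC124 control; nearly all actives have a fitted effect of over 70% in size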
Method in brief: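 Counter-screen for direct inhibition of the luciferase enzyme by approved-drug library compounds, run at 10 nM enzyme in 50 mM Tris acetate (final). Luminescence was read within 5 min of enzyme-buffer addition and normalized to PTC124 versus DMSO (0%).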

[10] = S16 Schwann cell PMP22 intronic element firefly luciferase assay (AID 624032);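 also: plate controls were DMSO for no effect and PTC124 positive control mean for full effect; nearly all actives have a fitted effect of over 30% in size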
Method in brief: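 Rat S16 Schwann cells stably carrying a PMP22 intronic element-driven Fluc reporter were seeded overnight, then exposed to compounds for 24 h at 37 °C. Luminescence was normalized to PTC124 (positive control) and DMSO (0% activity).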

[11] = qHTS profiling for inhibitors of Plasmodium falciparum proliferation (AID 504749);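 also: 0% = DMSO vehicle and full inhibition = artemisinin control; nearly all actives have a fitted effect of over 60% in size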; details: P. falciparum in erythrocytes, SYBR Green DNA, 72 h
Method in brief: (§1)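 Fluorescence of SYBR Green-bound parasite DNA, read at 485/535 nm, served as the growth measure. Infected erythrocytes were cultured with compound 72 h; artemisinin (0.29 uM) and DMSO wells defined the normalization range.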

AS120 = test: as above; details: P. falciparum in erythrocytes, SYBR Green DNA, 72 h; series mostly up to 12.8 µM
Method in brief: as §1

C2A = test: as above; details: P. falciparum in erythrocytes, SYBR Green DNA, 72 h; series mostly up to 12.8 µM
Method in brief: as §1

CP238 = test: as above; details: P. falciparum in erythrocytes, SYBR Green DNA, 72 h; series mostly up to 12.8 µM
Method in brief: as §1

CP250 = test: as above; details: P. falciparum in erythrocytes, SYBR Green DNA, 72 h; series mostly up to 12.8 µM
Method in brief: as §1

CP252 = test: as above; details: P. falciparum in erythrocytes, SYBR Green DNA, 72 h; series mostly up to 12.8 µM
Method in brief: as §1

HB3 = test: as above; details: P. falciparum in erythrocytes, SYBR Green DNA, 72 h; series mostly up to 12.8 µM
Method in brief: as §1

SC27B = test: as above; details: P. falciparum in erythrocytes, SYBR Green DNA, 72 h; series mostly up to 12.8 µM
Method in brief: as §1

[12] = molecular target: Glucocorticoid receptor (Homo sapiens) (UniProt P04150); test: GR-GFP Redistribution (AID 450;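 active = compounds whose dose series gives a full or clear partial fitted curve of increased nuclear translocation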; also: potency is read from the fitted curve at half-maximal effect); details: U2OS GR-GFP nuclear translocation, laser cytometry, 2 h
[13] = molecular target: Mitogen-activated protein kinase 10 (Mus musculus) (UniProt Q61831); test: JNK3 AlphaScreen Assay (AID 530; active = well fitted curve in either direction with a large enough effect, not every such curve was filed as active)
Method in brief: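 Biotinylated GST-cJun(1-79) served as substrate for JNK3 in HepG2 lysates stimulated with IL-1beta and TNF-alpha. ATP was 10 uM final, pH 7.6. Ser73 phosphorylation was quantified by AlphaScreen (680 nm excitation).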

[14] = measured here: cell count channel max response
[15] = measured here: lipid channel max response
[16] = at 12.8 µM (top of the series), parasite line A
[17] = at 12.8 µM (top of the series), parasite line B

Glucocorticoid receptor (Homo sapiens), sequence (P04150 whole entry, looked up, the tested form may be a part): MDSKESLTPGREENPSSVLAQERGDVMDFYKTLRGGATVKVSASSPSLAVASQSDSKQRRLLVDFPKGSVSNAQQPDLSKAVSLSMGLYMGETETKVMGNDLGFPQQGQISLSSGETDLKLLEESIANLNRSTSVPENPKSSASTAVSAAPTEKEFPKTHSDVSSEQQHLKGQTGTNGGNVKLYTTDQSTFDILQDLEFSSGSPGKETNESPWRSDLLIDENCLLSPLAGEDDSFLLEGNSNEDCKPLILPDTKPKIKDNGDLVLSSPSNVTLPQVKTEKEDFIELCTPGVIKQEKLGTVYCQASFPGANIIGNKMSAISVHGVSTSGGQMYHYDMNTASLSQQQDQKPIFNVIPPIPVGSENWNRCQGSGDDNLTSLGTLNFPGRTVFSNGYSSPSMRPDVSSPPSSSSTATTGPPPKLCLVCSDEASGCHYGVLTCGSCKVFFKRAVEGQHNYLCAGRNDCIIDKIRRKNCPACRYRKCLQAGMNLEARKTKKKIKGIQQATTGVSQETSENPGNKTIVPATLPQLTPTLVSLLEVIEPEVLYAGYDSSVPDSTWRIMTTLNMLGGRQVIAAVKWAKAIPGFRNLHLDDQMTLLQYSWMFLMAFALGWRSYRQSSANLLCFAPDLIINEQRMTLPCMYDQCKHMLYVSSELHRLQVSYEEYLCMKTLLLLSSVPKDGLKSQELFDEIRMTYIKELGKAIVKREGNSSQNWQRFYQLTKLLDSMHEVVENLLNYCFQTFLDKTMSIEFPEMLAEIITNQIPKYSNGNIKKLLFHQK
Ubiquitin carboxyl-terminal hydrolase 1 (Homo sapiens), sequence (O94782 whole entry, looked up): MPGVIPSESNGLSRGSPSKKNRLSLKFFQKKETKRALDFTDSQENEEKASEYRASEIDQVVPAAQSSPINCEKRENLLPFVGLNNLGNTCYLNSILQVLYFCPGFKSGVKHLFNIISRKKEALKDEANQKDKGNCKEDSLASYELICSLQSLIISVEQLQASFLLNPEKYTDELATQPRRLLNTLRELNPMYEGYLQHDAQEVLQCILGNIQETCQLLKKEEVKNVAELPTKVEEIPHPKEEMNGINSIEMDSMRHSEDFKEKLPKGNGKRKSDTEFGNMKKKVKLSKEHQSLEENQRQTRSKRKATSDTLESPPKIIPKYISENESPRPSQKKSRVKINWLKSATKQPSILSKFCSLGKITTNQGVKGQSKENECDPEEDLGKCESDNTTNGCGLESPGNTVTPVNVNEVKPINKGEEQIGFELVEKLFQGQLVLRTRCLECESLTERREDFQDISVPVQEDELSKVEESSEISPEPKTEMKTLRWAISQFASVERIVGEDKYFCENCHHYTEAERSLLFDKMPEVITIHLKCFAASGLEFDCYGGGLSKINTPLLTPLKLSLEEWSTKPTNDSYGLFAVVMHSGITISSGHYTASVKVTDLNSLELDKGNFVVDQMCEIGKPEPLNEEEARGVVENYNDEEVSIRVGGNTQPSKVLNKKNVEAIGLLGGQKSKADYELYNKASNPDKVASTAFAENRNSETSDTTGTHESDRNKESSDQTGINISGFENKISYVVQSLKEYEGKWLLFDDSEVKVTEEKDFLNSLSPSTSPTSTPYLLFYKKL
ATP-dependent 6-phosphofructokinase (Trypanosoma brucei brucei), sequence (O15648 whole entry, looked up): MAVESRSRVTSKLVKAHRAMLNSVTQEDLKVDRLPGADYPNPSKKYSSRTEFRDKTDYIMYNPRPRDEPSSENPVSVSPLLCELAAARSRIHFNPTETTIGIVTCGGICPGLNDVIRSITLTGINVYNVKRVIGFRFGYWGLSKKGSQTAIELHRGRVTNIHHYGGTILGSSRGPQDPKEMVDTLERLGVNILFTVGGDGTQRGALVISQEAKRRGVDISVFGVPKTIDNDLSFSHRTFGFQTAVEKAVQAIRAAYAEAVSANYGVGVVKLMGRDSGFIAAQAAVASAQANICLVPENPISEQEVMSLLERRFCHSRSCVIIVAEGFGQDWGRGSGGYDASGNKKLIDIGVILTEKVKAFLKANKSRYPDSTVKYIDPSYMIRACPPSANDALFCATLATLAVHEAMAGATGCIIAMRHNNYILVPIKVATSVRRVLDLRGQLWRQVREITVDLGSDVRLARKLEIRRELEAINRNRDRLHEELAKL
3',5'-cyclic-AMP phosphodiesterase 4B (Homo sapiens), sequence (Q07343 whole entry, looked up): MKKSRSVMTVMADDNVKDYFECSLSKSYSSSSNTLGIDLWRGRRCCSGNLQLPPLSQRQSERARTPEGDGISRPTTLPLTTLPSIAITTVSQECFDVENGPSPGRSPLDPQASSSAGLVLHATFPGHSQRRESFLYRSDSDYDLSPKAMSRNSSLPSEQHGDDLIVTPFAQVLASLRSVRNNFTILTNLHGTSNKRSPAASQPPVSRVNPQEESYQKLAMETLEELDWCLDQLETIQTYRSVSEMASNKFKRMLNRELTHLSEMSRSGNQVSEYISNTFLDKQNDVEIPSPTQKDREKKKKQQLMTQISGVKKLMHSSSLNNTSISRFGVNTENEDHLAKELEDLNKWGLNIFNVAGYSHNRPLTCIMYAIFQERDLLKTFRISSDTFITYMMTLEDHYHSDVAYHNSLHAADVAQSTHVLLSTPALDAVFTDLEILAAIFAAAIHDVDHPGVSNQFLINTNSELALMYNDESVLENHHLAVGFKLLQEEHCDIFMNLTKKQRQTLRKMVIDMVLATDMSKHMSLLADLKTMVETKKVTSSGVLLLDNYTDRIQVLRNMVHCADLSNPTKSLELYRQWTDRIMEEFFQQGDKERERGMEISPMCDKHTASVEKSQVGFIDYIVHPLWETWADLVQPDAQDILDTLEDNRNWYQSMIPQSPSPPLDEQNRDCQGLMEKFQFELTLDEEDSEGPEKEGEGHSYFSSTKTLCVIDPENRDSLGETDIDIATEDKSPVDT
Luciferin 4-monooxygenase (Photinus pyralis), sequence (P08659 whole entry, looked up): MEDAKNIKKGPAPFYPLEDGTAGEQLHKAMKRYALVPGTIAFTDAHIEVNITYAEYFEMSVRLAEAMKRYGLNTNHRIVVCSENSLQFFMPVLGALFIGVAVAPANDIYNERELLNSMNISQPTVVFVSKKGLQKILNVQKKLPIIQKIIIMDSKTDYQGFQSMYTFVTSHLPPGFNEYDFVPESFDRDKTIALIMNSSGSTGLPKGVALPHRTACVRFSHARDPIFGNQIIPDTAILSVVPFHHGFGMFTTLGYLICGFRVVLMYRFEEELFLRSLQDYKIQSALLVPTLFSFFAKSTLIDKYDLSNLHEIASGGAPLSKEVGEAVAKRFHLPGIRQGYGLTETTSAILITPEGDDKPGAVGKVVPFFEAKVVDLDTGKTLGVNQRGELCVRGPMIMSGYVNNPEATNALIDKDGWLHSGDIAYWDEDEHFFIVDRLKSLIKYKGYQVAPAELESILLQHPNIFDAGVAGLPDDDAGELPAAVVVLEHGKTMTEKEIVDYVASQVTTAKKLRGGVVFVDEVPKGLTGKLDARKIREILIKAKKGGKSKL

O=C1O[C@@H]([C@@H](O)CO)[C@@H](O)[C@H]1O
8.38%: max response [6, 14]
inactive: outcome [1] | activity change, negative = inhibition [2] -7.5% | outcome [3] | Potency [4] > 20.6 µM | outcome [5] | activity change, negative = inhibition ([6]; at 25.7 µM (top of the series)) -0.208% | outcome [7] | Potency [8] | Potency [9] | Potency [10] | activity, negative = inhibition ([11]; at 28.7 µM (top of the series), parasite line A) -5.65% | activity, negative = inhibition ([11]; at 28.7 µM (top of the series), parasite line B) 14.7% | Potency (AS120) | Potency (C2A) | Potency (CP238) | Potency (CP250) | Potency (CP252) | Potency (HB3) | Potency (SC27B)
7.66%: max response [6, 15]

CN[C@H]1[C@@H](O)[C@@H](NC)[C@@H]2O[C@@]3(O)C(=O)C[C@@H](C)O[C@H]3O[C@H]2[C@H]1O
1.41%: max response [6, 14]
inactive: outcome [1] | activity change, negative = inhibition [2] -11.9% | outcome [3] | Potency [12] > 20.6 µM | Potency [4] > 20.6 µM | Potency [13] | outcome [5] | activity change, negative = inhibition ([6]; at 25.7 µM (top of the series)) 0.684% | outcome [7] | Potency [8] | Potency [9] | Potency [10] | activity, negative = inhibition [11, 16] -10.3% | activity, negative = inhibition [11, 17] -0.369% | Potency (AS120) | Potency (C2A) | Potency (CP238) | Potency (CP250) | Potency (CP252) | Potency (HB3) | Potency (SC27B)
2.93%: max response [6, 15]

C[C@@H]1[C@H](C)CC[C@@]2(C(=O)O)CC[C@]3(C)C(=CC[C@H]4[C@@]5(C)CC[C@@H](O)C(C)(C)[C@@H]5CC[C@@]43C)[C@@H]12
inactive: outcome [1] | activity change, negative = inhibition [2] -17.6% | outcome [3] | Potency [12] > 20.6 µM | Potency [4] > 20.6 µM | Potency [13] | outcome [5] | activity change, negative = inhibition ([6]; at 25.7 µM (top of the series)) -4.31% | Potency [8]
-11%: max response [6, 15]
-6.67%: max response [6, 14]

Cc1ccccc1OC[C@H](O)CO
-5.46%: max response [6, 15]
-3.4%: max response [6, 14]
inactive: outcome [1] | activity change, negative = inhibition [2] 11.2% | outcome [3] | Potency [12] > 20.6 µM | Potency [4] > 20.6 µM | Potency [13] | outcome [5] | activity change, negative = inhibition ([6]; at 25.7 µM (top of the series)) -0.676% | Potency [8]

Fc1ccc(Nc2nc(-c3cccnc3)nc3ccccc23)cc1
0.257%: max response [6, 15]
-6.31%: max response [6, 14]
active: Potency [8] 39.8 µM
inactive: outcome [1] | activity change, negative = inhibition [2] -9.74% [at 7.69 µM] | outcome [3] | Potency [12] > 46 µM | Potency [4] > 46 µM | Potency [13] | activity change, negative = inhibition ([6]; at 57.5 µM (top of the series)) 7.7%

CC(=O)OCC(=O)[C@@]12OC(C)(C)O[C@@H]1C[C@H]1[C@H]3C[C@H](F)C4=CC(=O)C=C[C@@]4(C)[C@]3(F)[C@H](O)C[C@@]12C
-13.1%: max response [6, 14]
-17.4%: max response [6, 15]
active: Potency [4] 0.0128 µM
inactive: outcome [1] | activity change, negative = inhibition [2] -1.01% | outcome [3] | Potency [13] | outcome [5] | activity change, negative = inhibition ([6]; at 25.7 µM (top of the series)) -1.78% | outcome [7] | Potency [8] | Potency [9] | Potency [10] | activity, negative = inhibition [11, 16] -6.81% | activity, negative = inhibition [11, 17] -12% | Potency (AS120) | Potency (C2A) | Potency (CP238) | Potency (CP250) | Potency (CP252) | Potency (HB3) | Potency (SC27B)
